Dicer inh – inhibitors of human Dicer processing of pre-microRNA | Q9UPY3 | cat-ELCCA pre-miR-21 Dicer processing, chemiluminescence; stronger effect = higher value | z-score at 25 µM | hit rate 6% among 47,000 | AID 1347074; in the data active = z-score above about 3, passing the limit was not always enough;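 also: higher signal means more uncleaved substrate so more Dicer inhibition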
Of the large screens only hits and unclear results are named; the others gave an inactive call. Shown is part of a subset that was picked to be rich in hits.

S=c1[nH]nc(Cc2ccccc2)n1-c1ccccc1	none
Cc1cc(C(C)(C)c2ccc(OCC(=O)O)c(C)c2)ccc1OCC(=O)O	none
Cc1cc(Oc2ccc(C(F)(F)F)cc2[N+](=O)[O-])c2cccc(Cl)c2n1	none
CC(=O)OC1C(=O)OC2[C@@H](C)C(n3ccc(=O)[nH]c3=O)O[C@H]12 (some centres not stated)	none
CC(C)(C)c1nnc(NC(=O)Nc2ccc(OC(F)(F)F)cc2)s1	none
CSc1nnc(SCC(=O)c2ccc3c(c2)OCCO3)s1	none
COC(=O)c1ccc(-n2nnnc2SCc2ccc(Cl)cc2)cc1	none
Cn1c(N2CCOCC2)nc2c1c(=O)n(Cc1cccc(Br)c1)c(=O)n2C	none
Cc1[nH]c2ccccc2c1C(=O)CN1CCN(Cc2ccc3c(c2)OCO3)CC1	Dicer inh 3.3
COc1ccc(N2C(=O)CC(N3CCCCC3)C2=O)cc1 (configuration not stated)	none
Cc1ccc2c(c1)-c1cc(C)nn1C(c1ccc(C(=O)O)cc1)N2 (configuration not stated)	none
O=C1CC(c2ccccc2)Sc2nc(-c3ccc(F)cc3)nn21 (configuration not stated)	none
CS(=O)(=N/C=C(\C#N)C(=O)c1ccco1)c1ccc(Cl)cc1 (configuration not stated)	none
c1cn(CCCNc2ncnc3ccsc23)cn1	none
CC12CN3CC(C)(CN(C1)C3c1ccc(O)c(O)c1)C2 (configuration not stated)	Dicer inh 3.1
CSc1cccc(-n2c(=O)n(Cc3ccccc3)c(=O)c3[nH]cnc32)c1	none
N#Cc1c(-c2ccc(Cl)cc2)nc2n(c1=O)CCS2	none
OC1(c2ccc(Cl)cc2)CCN(Cc2cn[nH]c2-c2ccc(F)cc2)CC1	none
COc1ccccc1OCc1nc(-c2ccc(Cl)cc2)no1	none
N#CC(C#N)=NNc1ccccc1Oc1ccc(Cl)cc1Cl	Dicer inh 3.9
COC(=O)c1sccc1N/N=C/c1ccc(C#N)cc1	none
Cc1ccc(C)c(CSc2nc(C3CCCCC3)c(C#N)c(=O)[nH]2)c1	Dicer inh 4.3
Cc1cc(C)c2c(c1)-c1cc(C)nn1C(c1cccs1)N2 (configuration not stated)	none
O=C(O)c1ccccc1NS(=O)(=O)c1ccc2c3c(cccc13)C(=O)S2	none
CCOc1ccc(C2C(C(=O)OC(C)C)=C(C)NC3=C2C(=O)CCC3)cc1 (configuration not stated)	none
N/C(Cc1cccc2ccccc12)=N\OC(=O)Nc1ccc(Cl)cc1	none
CC(C)(C)NCc1nc(-c2ccccc2)no1	none
Cn1c2ccccc2n2nc(CCC(=O)O)c(=O)nc12	none
Cc1cc2n(n1)C(c1ccc(C(=O)O)cc1)Nc1c(C)cccc1-2 (configuration not stated)	none
Brc1ccc2ncnc(NCCc3ccccc3)c2c1	none
O=C1C=CC(=O)C(CCCCCCC2=CC(=O)C=CC2=O)=C1	none
Cc1ccc(O)c(C2=Nc3ccccc3N=C(c3ccco3)C2)c1	Dicer inh 4
Cc1cccc(C2N3CC4(C)CN2CC(C)(C3)C4)c1 (configuration not stated)	none
Nc1nc(N2CCOCC2)ncc1S(=O)(=O)c1ccc(Cl)cc1	Dicer inh 3.9
Cc1cc(C=C2C(=O)NC(=S)NC2=O)cc(C)c1O	none
O=C1c2ccccc2C(=O)N1CC1CN(CC(O)C(F)(F)F)CCO1 (configuration not stated)	none
C=CCOc1ccc(/C(O)=C2/C(=O)C(=O)N(CCOC)C23C(=O)N(C)c2ccccc23)cc1 (configuration not stated)	none
CCCOC(=O)C1=C(C)NC2=C(C(=O)CC(c3ccccc3OC)C2)C1c1coc2ccccc2c1=O (configuration not stated)	Dicer inh 6
O=C(CSc1nc2ccccc2s1)N1CCOCC1	none
CC(C)c1ccc(Nc2c(Nc3ccc(C(C)C)cc3)c(=O)c2=O)cc1	none
N#Cc1cccnc1SCCOC(=O)c1cccc(Cl)c1	none
Cc1nc2scc(-c3ccc(Cl)cc3)n2c(=O)c1Oc1ccc(Cl)cc1	none
O=C1C(=O)N(CCCN2CCOCC2)C(c2cccnc2)/C1=C(\O)c1ccc(F)cc1 (configuration not stated)	Dicer inh 3.45
Cc1cc(NC(=O)c2c(-c3c(Cl)cccc3Cl)noc2C)c([N+](=O)[O-])cc1C	none
CCOc1ccc(Nc2nc3ccccc3c(=O)s2)cc1	none
CCCC(=O)N(c1ccc2oc(=O)sc2c1)S(=O)(=O)c1ccc(OCC)cc1	none
O=S(=O)(NCc1ccccn1)c1cccc2ccccc12	none
O=C(/C=C1\OC(=O)c2ccccc21)Oc1cccc(C(F)(F)F)c1	none
Cc1cc2c(cc1C)NC(c1coc3ccccc3c1=O)C1=C(CC(C)(C)CC1=O)N2 (configuration not stated)	none
O=c1oc2cc(S(=O)(=O)N3CCCC3)ccc2c2ccc(S(=O)(=O)N3CCCC3)cc12	Dicer inh 3.5
COC(=O)c1cc([N+](=O)[O-])nn1Cc1ccccc1	none
CC(C)NC(=S)Nc1cccc2ccccc12	Dicer inh 6.1
O=C1CC(c2ccc(O)cc2)Oc2cc(O)ccc21 (configuration not stated)	Dicer inh 4.8
O=C1CC(NC2CCN(c3ccc(C(F)(F)F)cn3)CC2)C(=O)N1c1ccc(F)cc1 (configuration not stated)	none
Cc1ccc2nc(-c3ccc(NC(=O)c4c(-c5ccccc5Cl)noc4C)cc3)sc2c1	none
CN(C)c1ccc(/C=N/NC(=O)c2ccncc2)c(Cl)c1	none
CCCC12CN3CC(CCC)(CN(C1)C3c1ccc(O)cc1)C2=O (configuration not stated)	none
CN1C(=O)C2(/C(=C(/O)c3ccc(F)cc3)C(=O)C(=O)N2CCCN2CCOCC2)c2ccccc21 (configuration not stated)	none
Cc1c2c(=O)n(-c3ccccc3)[nH]c2cc(=O)n1Cc1ccc2c(c1)OCO2	none
